This passage reports growth results from PubChem BioAssay (NCI).

This is part of a sample that, as a whole, favours compounds with a hit. Of some 83,000 tested, about 20% had one in any assay.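 Each cell line was grown in a 96-well plate and treated with one concentration of compound for 48 hours. Values below 10 were considered active.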 A number with no mark means an inactive call. Activity calls are given as the source filed them.

What all share (test): NCI-60 one-dose screen, 48 h (100 = growth as untreated, 0 = no growth, -100 = all killed)
One experiment deals with HCT-15 colon. To be noted: 10 µM unless noted.
For the next experiment, the system named is HT29 colon. To be noted: 10 µM unless noted.
The subject of the next experiment is SNB-75 CNS. To be noted: 10 µM unless noted.
The subject of another experiment is SNB-19 CNS. To be noted: 10 µM unless noted.
The subject of the next experiment is U251 CNS. To be noted: 10 µM unless noted.
A further experiment concerns PC-3 prostate. Particulars: 10 µM unless noted.
The test system of a further experiment is SK-MEL-5 melanoma. To be noted: 10 µM unless noted.
The subject of a further experiment is UACC-62 melanoma. Particulars: 10 µM unless noted.
The subject of another experiment is LOX IMVI melanoma. To be noted: 10 µM unless noted.
A further experiment has as its system SK-MEL-28 melanoma. Particulars: 10 µM unless noted.
A further experiment concerns SK-MEL-2 melanoma. Particulars: 10 µM unless noted.
In the next experiment the test system is EKVX NSCLC. Particulars: 10 µM.
The subject of a further experiment is SN12C renal. Particulars: 10 µM unless noted.
In a further experiment the test system is UO-31 renal. To be noted: 10 µM unless noted.
In the next experiment the test system is TK-10 renal. To be noted: 10 µM unless noted.
In the next experiment the test system is ACHN renal. To be noted: 10 µM unless noted.
A further experiment deals with CAKI-1 renal. Particulars: 10 µM unless noted.
The test system of the next experiment is A498 renal. To be noted: 10 µM unless noted.
The subject of a further experiment is CCRF-CEM leukemia. To be noted: 10 µM.
A further experiment concerns MOLT-4 leukemia. Particulars: 10 µM unless noted.

In the case of `CC(=O)Nc1nc(C)c(C(=O)NNC(=O)Nc2ccccc2)s1`, the growth is 96.7% in the experiment with HCT-15 colon; 99% in the experiment on HT29 colon; 98.4% with SNB-75 CNS; 93.9% in the experiment on SNB-19 CNS; 102% in the experiment with U251 CNS; 85.2% with PC-3 prostate. For the same compound, the growth was 97% with SK-MEL-5 melanoma; 78.1% with UACC-62 melanoma; 97.9% in the experiment on LOX IMVI melanoma; 105% in the experiment with SK-MEL-28 melanoma; 29.9% in the experiment on SK-MEL-2 melanoma; 153% in the experiment on EKVX NSCLC. Moreover, the growth is 92.3% in the experiment on SN12C renal; 77.7% in the experiment on UO-31 renal; 159% in the experiment with TK-10 renal; 93.3% in the experiment with ACHN renal; 140% in the experiment on CAKI-1 renal; 90.7% with A498 renal. For the same compound, the growth is 79.8% in the experiment on CCRF-CEM leukemia and 115% in the experiment on MOLT-4 leukemia.
As to `COc1ccc2cnc(N)c(C#Cc3cc(C(=O)Nc4ccc(CN5CCN(C)CC5)c(C(F)(F)F)c4)cnc3C)c2c1`, the growth with HCT-15 colon is 43.5%; in the experiment on HT29 colon it was 13.2%; with SNB-75 CNS, -1.84% (active); with SNB-19 CNS it was 80.5%; in the experiment with U251 CNS, 17.2%; with PC-3 prostate it was 16%. In addition, the growth is 34.6% with SK-MEL-5 melanoma; 26.3% in the experiment with UACC-62 melanoma; 12% in the experiment with LOX IMVI melanoma; -72.5% (active) with SK-MEL-28 melanoma; 56.8% in the experiment on SK-MEL-2 melanoma; 71.8% with EKVX NSCLC. Further, the growth is 50% with SN12C renal; -71.8% (active) with UO-31 renal; 27.4% in the experiment with TK-10 renal; -43.2% (active) in the experiment with ACHN renal; 33.9% with CAKI-1 renal; 37.5% in the experiment on A498 renal. Further, the growth in the experiment with CCRF-CEM leukemia is 18.7%; with MOLT-4 leukemia, 23.7%.
With `COC(=O)/C=C/c1cc(O)c2oc(-c3ccc(O)c(O)c3)c(C(=O)OC)c2c1`, the growth in the experiment on HCT-15 colon is 14.1%; in the experiment on HT29 colon, 59.8%; with SNB-75 CNS, 7.74% (active); in the experiment on SNB-19 CNS, 31.7%; with U251 CNS it was 18.1%; in the experiment on PC-3 prostate, 11.4%. Also, the growth in the experiment on SK-MEL-5 melanoma was -13.3% (active); in the experiment with UACC-62 melanoma, 36.6%; with LOX IMVI melanoma it was 19.1%; in the experiment with SK-MEL-28 melanoma, 57.2%; in the experiment with SK-MEL-2 melanoma, 43%; with EKVX NSCLC, 49.7%. The growth in the experiment on SN12C renal was 34.4%; with UO-31 renal, 22.6%; in the experiment on TK-10 renal it was 46.7%; with ACHN renal, 30.2%; in the experiment with CAKI-1 renal, 19.9%; in the experiment on A498 renal, 18.2%. The growth is 3.32% (active) with CCRF-CEM leukemia and 19.2% in the experiment with MOLT-4 leukemia.
Regarding `COc1cccc(Cn2cc3c(c2)-c2oncc2CC3)c1`, the growth in the experiment on HCT-15 colon is 18.7%; with HT29 colon it was 9.25% (active); in the experiment on SNB-75 CNS it was 25.2%; in the experiment on SNB-19 CNS, 39.4%; in the experiment with U251 CNS, 31.7%; with PC-3 prostate it was 27.4%. The growth in the experiment with SK-MEL-5 melanoma is 6.37% (active); in the experiment with UACC-62 melanoma, 46.2%; with LOX IMVI melanoma, 34.7%; in the experiment on SK-MEL-28 melanoma, 51.9%; in the experiment with SK-MEL-2 melanoma, 35.5%; in the experiment with EKVX NSCLC, 27.2%. The growth in the experiment with SN12C renal was 34.5%; in the experiment on UO-31 renal it was 38.8%; with TK-10 renal, 69.4%; in the experiment on ACHN renal, 42.7%; in the experiment on CAKI-1 renal it was 13.9%; with A498 renal it was 36.4%. Moreover, the growth in the experiment on CCRF-CEM leukemia is 15.2%; with MOLT-4 leukemia it was 26.6%.
As for `COc1cc2c(/C=C3\C(=O)Nc4ccc(Br)cc43)c(Cl)n(C)c2cc1C`, the growth in the experiment with HCT-15 colon is 6.8% (active); in the experiment with HT29 colon, 7.9% (active); in the experiment with SNB-75 CNS, 31.6%; in the experiment with SNB-19 CNS, 24%; in the experiment with U251 CNS it was 10.2%; in the experiment on PC-3 prostate, 11.8%. Moreover, the growth with SK-MEL-5 melanoma is -3% (active); in the experiment on UACC-62 melanoma it was 29.7%; in the experiment on LOX IMVI melanoma it was 9.9% (active); with SK-MEL-28 melanoma, 55.6%; in the experiment on SK-MEL-2 melanoma, 29.7%; in the experiment on EKVX NSCLC it was 42.1%. In addition, the growth in the experiment with SN12C renal is 35.5%; with UO-31 renal it was 31.6%; in the experiment with TK-10 renal it was 31.2%; in the experiment with ACHN renal it was 29.5%; with CAKI-1 renal, 69.7%; in the experiment with A498 renal it was 3.37% (active). The results for the growth in the experiment with CCRF-CEM leukemia and with MOLT-4 leukemia were -11.7% (active) and 4.36% (active), respectively.
In the case of `NC(N)=Nc1ccc(/C=C2\C=Cc3ccccc32)cc1`, the growth was 68% with HCT-15 colon; 36.1% in the experiment on HT29 colon; 52.7% with SNB-75 CNS; 75.6% in the experiment with SNB-19 CNS; 67.8% in the experiment with U251 CNS; 51.9% in the experiment with PC-3 prostate. Further, the growth is 79.6% in the experiment on SK-MEL-5 melanoma; 69% in the experiment with UACC-62 melanoma; 40% in the experiment on LOX IMVI melanoma; 91.6% in the experiment with SK-MEL-28 melanoma; 85.6% in the experiment with SK-MEL-2 melanoma; 75.7% in the experiment on EKVX NSCLC. For the same compound, the growth in the experiment on SN12C renal was 79.3%; in the experiment on UO-31 renal it was 49.1%; in the experiment on TK-10 renal, 78.1%; in the experiment with ACHN renal, 67.8%; in the experiment on CAKI-1 renal it was 64.2%; in the experiment on A498 renal, 47.7%. Further, the growth in the experiment on CCRF-CEM leukemia is 49.4%; with MOLT-4 leukemia, 37.2%.
For the compound `Cc1nn(-c2ccccc2)c(N)c1N=C1NC(=O)/C(=C/c2ccc(Cl)cc2)S1`, the growth is 80.6% with HCT-15 colon; 106% in the experiment with HT29 colon; 58.9% in the experiment with SNB-75 CNS; 83.6% with SNB-19 CNS; 79.1% in the experiment with U251 CNS; 76.8% in the experiment on PC-3 prostate. The growth was 92.1% in the experiment with SK-MEL-5 melanoma; 77.3% in the experiment on UACC-62 melanoma; 89.7% with LOX IMVI melanoma; 92.3% in the experiment with SK-MEL-28 melanoma; 100% in the experiment on SK-MEL-2 melanoma; 90.8% in the experiment with EKVX NSCLC. The growth is 85.8% in the experiment with SN12C renal; 73% with UO-31 renal; 104% with TK-10 renal; 87.3% in the experiment with ACHN renal; 66.8% in the experiment with CAKI-1 renal; 68.6% in the experiment with A498 renal. For the same compound, the growth was 68.2% in the experiment with CCRF-CEM leukemia and 87.9% in the experiment with MOLT-4 leukemia.
On to `CC(C)(C)c1ccc([I+]c2ccc(C(C)(C)C)cc2)cc1`, for which the growth with HCT-15 colon was 69.4%; in the experiment with HT29 colon it was 11%; in the experiment on SNB-75 CNS it was 18.7%; in the experiment on SNB-19 CNS, 13.8%; with U251 CNS, 3.28% (active); in the experiment with PC-3 prostate, 0.197% (active). The growth with SK-MEL-5 melanoma is -94.7% (active); in the experiment on UACC-62 melanoma, -42.2% (active); in the experiment with LOX IMVI melanoma, -88% (active); in the experiment on SK-MEL-28 melanoma, 6.31% (active); with SK-MEL-2 melanoma, -2.7% (active); in the experiment with EKVX NSCLC, 15.6%. For the same compound, the growth with SN12C renal was 3.97% (active); in the experiment on UO-31 renal, 62.8%; with TK-10 renal, 23.5%; with ACHN renal it was 47.3%; in the experiment with CAKI-1 renal, 87.6%; in the experiment with A498 renal, -2.59% (active). Moreover, the results for the growth in the experiment with CCRF-CEM leukemia and with MOLT-4 leukemia were 9.22% (active) and 12.1%, respectively.
